Compounds without any hit were thinned out: in the full panel of roughly 83,000, 20% have a hit.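 Cells were grown in 96-well plates and exposed to the test compound at a single concentration for 48 hours; results are reported as percent growth, with values below 10 considered active.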 Values without a mark were called inactive. The source made the active and inactive calls.

This assay relates to SW-620 colon. The experiment in a line: NCI-60 one-dose screen, 48 h (100 = growth as untreated, 0 = no growth, -100 = all killed). The note with it: 10 µM unless noted.
As to `COc1cccc(-c2nn(-c3ccccc3)cc2-c2ccnc(NCCCN)c2)c1`, the growth was 43.5%.
The result for `Cn1cnc2c1c(=O)n(CCC(=O)Nc1ccc(F)cc1)c(=O)n2C` reads 107%; that for `C=C(C)[C@@H]1CC[C@]2(C=O)CC[C@]3(C)[C@H](CC[C@@H]4[C@@]5(C)C/C(=C/c6cccnc6)C(=O)C(C)(C)[C@@H]5CC[C@]43C)[C@@H]12`, 76.2%.
The result for `CN(C)c1cccc2[nH]c(-c3[nH]ncc3Nc3ccnc(N)n3)nc12` reads -5.42% (active); that for `O=Cc1nc2ccccc2[nH]1`, 101%; that for `COc1cc2nc(Cl)nc(Nc3cccc(C(=O)/C=C/c4ccc(Br)cc4)c3)c2cc1OC`, 15.1%.
The result for `CC[C@H](CC[C@@H](C)[C@H]1CC[C@H]2[C@@H]3/C(=C/c4cccnc4)C(=O)C4=CC(=O)CC[C@]4(C)[C@H]3CC[C@]12C)C(C)C` reads 93.7%; that for `C=C(C)[C@@H]1CC[C@]2(c3nnc(-c4ccncc4)o3)CC[C@]3(C)[C@H](CC[C@@H]4[C@@]5(C)CCC(=O)NC(C)(C)[C@@H]5CC[C@]43C)[C@@H]12`, 103%; that for `COc1cc(NC(C)CN(CC(C)C)C(C)C)c2ncccc2c1` (stereo unspecified), 92.9%.
With `Nc1c2c(nc3ccc(Cl)cc13)CC(c1ccccc1)CC2=O` (stereo unspecified), the growth is 24.8%.
The figure for `COC(=O)[C@]12CC[C@@H](C)[C@H](C)[C@@H]1C1=CC[C@@H]3[C@@]4(C)C[C@@H](O)[C@H](O)[C@@](C)(CO)C4=CC[C@@]3(C)[C@]1(C)CC2` is -55.5% (active).

The record behind these values is PubChem BioAssay (NCI).
